Activity calls are given as the source filed them.
Legend:
[1] = system: Plasmodium falciparum Sir2 (PF13_0152, Sir2A); assay: Plasmodium falciparum Sir2A binding compounds – biochemical, small-molecule microarray, 635 nm fluorescence, primary screen (AID 1098); conditions: fluorescence 635 nm, higher = more signal;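 also: score merges spot fluorescence intensity with its signal-to-noise ratio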
[2] = probe aDKK1 binding to arrayed compounds – biochemical, biotinylated probe, 635/667 nm fluorescence, primary screen (AID 1099); conditions: small-molecule microarray, higher = more signal;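 also: score merges 667nm spot fluorescence with signal to noise across triplicate slides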
[3] = probe aCHRDL2 binding to arrayed compounds – biochemical, biotinylated probe, 635/667 nm fluorescence, primary screen (AID 1100); conditions: small-molecule microarray, higher = more signal
[4] = change in splice reporter luminescence, either direction, cell-based, HEK293, spliceosome inhibition project, primary screen (AID 1101); conditions: HEK293 splicing luciferase reporter, 24 h, higher = more signal, called active from +8 up or from −8 down;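 also: HEK293 cells carrying a splicing-competent luciferase reporter gene; test concentration not given here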
[5] = molecular target: Fibroblast growth factor 10 (Homo sapiens) (UniProt O15520); assay: compounds binding fibroblast growth factor 10 – biochemical, small-molecule microarray, 635 nm fluorescence, primary screen (AID 1102); conditions: FGF10 binding, fluorescence 635 nm, higher = more signal
Chain of Fibroblast growth factor 10 (Homo sapiens) (O15520 whole entry, looked up): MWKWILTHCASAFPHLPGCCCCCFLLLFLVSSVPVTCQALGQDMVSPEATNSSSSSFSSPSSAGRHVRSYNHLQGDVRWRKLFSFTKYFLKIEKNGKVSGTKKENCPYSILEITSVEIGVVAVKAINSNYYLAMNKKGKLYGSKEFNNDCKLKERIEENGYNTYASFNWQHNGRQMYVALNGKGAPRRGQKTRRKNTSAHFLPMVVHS

[6] = system: glycogen synthase kinase-3 (GSK3A per assay name; protocol says GSK3B); assay: compounds binding glycogen synthase kinase-3 – biochemical, small-molecule microarray, 635 nm fluorescence, GSK3A, primary screen (AID 1103); conditions: fluorescence 635 nm, higher = more signal; also: the record names both GSK3A and GSK3B
[7] = molecular target: Epidermal growth factor receptor (Homo sapiens) (UniProt P00533); assay: compounds binding epidermal growth factor receptor – biochemical, small-molecule microarray, 635 nm fluorescence, primary screen (AID 1104); conditions: EGFR binding, higher = more signal;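 also: score merges 667 nm emission intensity with spot signal to noise over triplicate slides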
Chain of Epidermal growth factor receptor (Homo sapiens) (P00533 whole entry, looked up): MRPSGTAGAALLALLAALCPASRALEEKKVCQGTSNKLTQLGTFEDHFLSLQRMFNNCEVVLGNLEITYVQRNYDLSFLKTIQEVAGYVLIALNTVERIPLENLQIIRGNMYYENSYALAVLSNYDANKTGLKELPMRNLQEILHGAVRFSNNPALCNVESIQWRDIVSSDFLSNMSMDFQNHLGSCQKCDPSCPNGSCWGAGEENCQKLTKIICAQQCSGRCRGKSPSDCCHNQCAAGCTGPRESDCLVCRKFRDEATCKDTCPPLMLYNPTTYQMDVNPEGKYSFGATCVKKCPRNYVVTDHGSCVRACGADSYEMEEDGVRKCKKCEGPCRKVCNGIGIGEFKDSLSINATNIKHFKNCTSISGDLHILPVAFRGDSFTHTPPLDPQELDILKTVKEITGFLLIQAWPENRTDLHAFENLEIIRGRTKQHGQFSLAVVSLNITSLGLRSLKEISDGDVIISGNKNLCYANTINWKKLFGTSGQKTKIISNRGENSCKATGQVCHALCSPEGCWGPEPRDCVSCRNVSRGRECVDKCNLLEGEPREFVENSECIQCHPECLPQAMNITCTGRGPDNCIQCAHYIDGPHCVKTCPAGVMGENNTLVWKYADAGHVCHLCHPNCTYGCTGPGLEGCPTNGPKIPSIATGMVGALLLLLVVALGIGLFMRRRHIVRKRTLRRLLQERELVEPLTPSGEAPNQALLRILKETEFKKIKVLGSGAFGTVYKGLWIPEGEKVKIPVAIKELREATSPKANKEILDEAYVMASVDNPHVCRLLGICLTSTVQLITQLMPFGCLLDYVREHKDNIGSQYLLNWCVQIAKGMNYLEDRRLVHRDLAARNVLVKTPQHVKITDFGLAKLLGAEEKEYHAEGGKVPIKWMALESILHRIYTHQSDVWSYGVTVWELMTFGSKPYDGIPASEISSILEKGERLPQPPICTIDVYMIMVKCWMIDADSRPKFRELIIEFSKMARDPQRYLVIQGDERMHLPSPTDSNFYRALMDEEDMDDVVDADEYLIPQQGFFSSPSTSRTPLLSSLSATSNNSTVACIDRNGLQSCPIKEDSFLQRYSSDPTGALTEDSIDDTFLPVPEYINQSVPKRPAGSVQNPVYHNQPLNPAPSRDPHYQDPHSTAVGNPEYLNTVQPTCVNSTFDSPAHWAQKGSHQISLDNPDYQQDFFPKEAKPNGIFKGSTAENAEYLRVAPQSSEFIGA

[8] = molecular target: Follistatin-related protein 3 (Homo sapiens) (UniProt O95633); assay: compounds binding follistatin-related protein 3 – biochemical, small-molecule microarray, 635 nm fluorescence, primary screen (AID 1105); conditions: FSTL3 binding, higher = more signal;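 also: score merges emission near 667 nm and signal to noise per printed spot across three slides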
Chain of Follistatin-related protein 3 (Homo sapiens) (O95633 whole entry, looked up): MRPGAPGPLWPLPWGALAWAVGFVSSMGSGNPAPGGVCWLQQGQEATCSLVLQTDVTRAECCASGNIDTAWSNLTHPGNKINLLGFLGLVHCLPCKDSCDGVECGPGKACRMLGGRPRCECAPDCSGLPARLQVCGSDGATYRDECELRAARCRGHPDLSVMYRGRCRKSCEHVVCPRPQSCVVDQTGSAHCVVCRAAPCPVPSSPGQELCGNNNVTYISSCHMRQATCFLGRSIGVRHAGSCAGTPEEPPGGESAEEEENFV

[9] = molecular target: Dickkopf-related protein 1 (Homo sapiens) (UniProt O94907); assay: small molecules binding DKK1 protein – biochemical, small-molecule microarray, 635 nm fluorescence scan, primary screen (AID 1106); conditions: higher = more signal;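 also: score merges emission near 667 nm with signal to noise over three replicate slides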
Chain of Dickkopf-related protein 1 (Homo sapiens) (O94907 whole entry, looked up): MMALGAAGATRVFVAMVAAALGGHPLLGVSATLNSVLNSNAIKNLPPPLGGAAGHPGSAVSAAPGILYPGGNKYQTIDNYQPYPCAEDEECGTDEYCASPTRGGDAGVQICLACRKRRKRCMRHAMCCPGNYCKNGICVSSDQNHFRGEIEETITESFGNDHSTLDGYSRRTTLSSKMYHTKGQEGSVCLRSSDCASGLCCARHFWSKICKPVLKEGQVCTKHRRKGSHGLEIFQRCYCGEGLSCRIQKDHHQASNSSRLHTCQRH

[10] = system: Inhibin beta A chain (activin A); assay: small molecules binding activin A – biochemical, small-molecule microarray, 635 nm fluorescence scan, primary screen (AID 1107); conditions: INHBA, higher = more signal;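 also: mouse activin A protein probed at 4.33 µg/mL on printed slides; score merges bound-protein fluorescence near 667 nm with spot signal-to-noise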
[11] = system: Human papillomavirus type 1a protein E7 (residues 44-93); assay: small molecules binding HPV E7 44-93 – biochemical, small-molecule microarray, residues 44-93, 635 nm fluorescence, primary screen (AID 1108); conditions: fluorescence 635 nm, higher = more signal;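 also: E7 fragment applied at 1 µg/mL in TBST for 1 h at 4 C; score combines spot fluorescence with its signal to noise ratio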
[12] = hepatitis C replication reporter changes, two-sided – Huh7 cells, luciferase reporter, HCV replication inhibitor project, primary screen (AID 1109); conditions: Huh7 HCV replicon luciferase reporter, 48 h; higher = more signal;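 also: huh7 hepatoma cells harbouring a luciferase neomycin HCV replicon reporter; luciferase luminescence as measure of HCV replicon replication; test concentration not given here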
[13] = molecular target: Left-right determination factor 2 (Homo sapiens) (UniProt O00292); assay: small molecules binding LEFTY2 protein – biochemical, small-molecule microarray, 635 nm fluorescence scan, primary screen (AID 1110); conditions: higher = more signal
Chain of Left-right determination factor 2 (Homo sapiens) (O00292 whole entry, looked up): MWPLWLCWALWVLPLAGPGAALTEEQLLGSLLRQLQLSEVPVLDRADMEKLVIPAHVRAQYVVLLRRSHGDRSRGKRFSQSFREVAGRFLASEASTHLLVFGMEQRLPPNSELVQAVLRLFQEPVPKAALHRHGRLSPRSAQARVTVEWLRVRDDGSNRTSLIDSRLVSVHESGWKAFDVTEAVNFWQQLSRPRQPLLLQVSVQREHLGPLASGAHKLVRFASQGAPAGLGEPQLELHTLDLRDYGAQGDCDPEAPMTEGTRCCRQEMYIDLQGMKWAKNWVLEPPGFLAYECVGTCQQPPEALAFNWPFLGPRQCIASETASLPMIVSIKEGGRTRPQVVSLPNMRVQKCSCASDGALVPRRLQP

[14] = molecular target: Calmodulin-1 (Homo sapiens) (UniProt P0DP23); assay: small molecules binding calmodulin-1 with EGTA – biochemical, small-molecule microarray, Cy5-labelled CALM1, profiling panel (AID 1111); conditions: Cy5-CALM1 binding fluorescence, higher = more signal;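 also: labelled calmodulin applied in Tris saline Tween buffer holding calcium plus EGTA and DTT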
[15] = molecular target: Calmodulin-1 (Homo sapiens) (UniProt P0DP23); assay: small molecules binding Ca-loaded calmodulin-1 – biochemical, small-molecule microarray, Cy5-labelled CALM1, plus calcium, artefact control for SMM control-protein annotation, profiling panel (AID 1112); conditions: Cy5-CALM1 binding fluorescence, higher = more signal;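 also: score merges spot fluorescence with signal to noise from triplicate slides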
[16] = probe aWnt5a binding to arrayed compounds – biochemical, biotinylated probe, 635/667 nm fluorescence, primary screen (AID 1113); conditions: small-molecule microarray, higher = more signal;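 also: score merges 667 nm fluorescence intensity with signal-to-noise per printed feature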
[17] = probe aShh binding to arrayed compounds – biochemical, biotinylated probe, 635/667 nm fluorescence, primary screen (AID 1114); conditions: small-molecule microarray, higher = more signal;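 also: probe is biotin-labelled aShh protein from a stem cell growth factor screen; measures binding of labelled protein to compounds printed on the slide; score merges feature fluorescence at 667 nm with signal-to-noise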
[18] = probe aNog binding to arrayed compounds – biochemical, biotinylated probe, 635/667 nm fluorescence, primary screen (AID 1115); conditions: small-molecule microarray, higher = more signal;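 also: probe is biotinylated aNog protein used at 0.15 µg/mL for 1 h at 4 C; z-score combines 667 nm fluorescence of each spot with its signal to noise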
[19] = molecular target: Torsin-1A-interacting protein 1 (Homo sapiens) (UniProt Q5JTV8); assay: compound microarray binding of lysate hLAP1 – cell lysate, small-molecule microarray, COS7 lysate, 635/667 nm fluorescence, primary screen (AID 1116); conditions: 635 nm fluorescence, higher = more signal
Chain of Torsin-1A-interacting protein 1 (Homo sapiens) (Q5JTV8 whole entry, looked up): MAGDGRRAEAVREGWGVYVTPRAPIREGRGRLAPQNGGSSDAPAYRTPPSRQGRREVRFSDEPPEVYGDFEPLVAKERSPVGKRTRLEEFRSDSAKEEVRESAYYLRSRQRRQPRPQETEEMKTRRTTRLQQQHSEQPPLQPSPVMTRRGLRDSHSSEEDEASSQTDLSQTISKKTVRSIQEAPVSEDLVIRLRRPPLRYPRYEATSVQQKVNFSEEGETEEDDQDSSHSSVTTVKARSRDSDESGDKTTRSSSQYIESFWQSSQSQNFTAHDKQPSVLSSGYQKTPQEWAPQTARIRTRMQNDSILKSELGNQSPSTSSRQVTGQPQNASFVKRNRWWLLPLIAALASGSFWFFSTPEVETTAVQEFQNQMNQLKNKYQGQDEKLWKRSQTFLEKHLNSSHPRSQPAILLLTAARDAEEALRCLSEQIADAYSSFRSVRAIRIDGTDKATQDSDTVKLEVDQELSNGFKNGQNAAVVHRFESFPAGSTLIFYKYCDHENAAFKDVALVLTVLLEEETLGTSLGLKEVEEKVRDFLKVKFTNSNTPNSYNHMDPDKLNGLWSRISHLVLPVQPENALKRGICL

[20] = molecular target: Alpha-bungarotoxin (Bungarus multicinctus) (UniProt P60615); assay: compounds binding labelled alpha-BTX control protein – biochemical, small-molecule microarray, Alexa647 label, 635/667 nm fluorescence, artefact control for SMM control protein annotation, profiling panel (AID 1117); conditions: alpha-BTX-A647 binding fluorescence, higher = more signal
Chain of Alpha-bungarotoxin (Bungarus multicinctus) (P60615 whole entry, looked up): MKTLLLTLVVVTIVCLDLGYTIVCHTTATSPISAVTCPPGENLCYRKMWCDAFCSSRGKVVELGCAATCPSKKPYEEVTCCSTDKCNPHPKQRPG

Row | Structure (SMILES) | composite z-score [1] | composite z-score [2] | composite z-score [3] | z-score [4] | composite z-score [5] | composite z-score [6] | composite z-score [7] | composite z-score [8] | composite z-score [9] | composite z-score [10] | composite z-score [11] | z-score [12] | composite z-score [13] | composite z-score [14] | composite z-score [15] | composite z-score [16] | composite z-score [17] | composite z-score [18] | composite z-score [19] | composite z-score [20]
1 | O=C1C[C@@](C(=O)NC2CC2)(c2ccc([N+](=O)[O-])cc2)[C@@H](c2ccc(CO)cc2I)N1CC12CC3CC(CC(C3)C1)C2 | 0.841 | -0.0788 | -0.52 | -1.11 (inactive) | 1.23 | 0.968 | 0.282 | 0.991 | 0.266 | -0.22 | 1.37 | -3.45 | 0.672 | 0.266 | -0.151 | 0.0644 | 0.574 | -0.0719 | 0.626 | 0.905
2 | CCN1C(C)=C(C(=O)OC)[C@@H](c2ccccc2)N2C(=O)[C@](O)(C(=O)OC)[C@@H](c3ccccc3)C(C(C)=O)=C12 | -1.67 | 0.182 | -0.539 | -2.82 (inactive) | 0.799 | 0.529 | 0.621 | 1.04 | 0.515 | 1.15 | -0.0269 | -0.279 | 0.784 | -0.693 | -0.0342 | -0.0125 | -0.262 | 0.19 | 0.0025 | -0.576
3 | CO[C@H]1O[C@H](CO)[C@@H](OC(=O)Nc2ccc(Oc3ccccc3)cc2)[C@H](OC(=O)Nc2ccccc2-c2ccccc2)[C@H]1OC(=O)Nc1ccccc1-c1ccccc1 | 1.35 | 0.542 | 0.748 | 2.76 (inactive) | 1.14 | 1.34 | 0.528 | 1.36 | 0.538 | 0.187 | 0.383 | -3.97 | 0.975 | 2.09 | -0.107 | 0.0676 | 0.11 | 0.786 | 1.77 | 2.98
4 | C#CCCCON=C1C[C@@H](O)[C@@H](O)[C@@H]2[C@@H]3C(=O)N(Cc4ccc5c(c4)OCO5)C(=O)[C@@H]3CC[C@@H]12 | 0.211 | -0.136 | 0.0822 | -0.117 (inactive) | 0.42 | 0.257 | 0.336 | 0.862 | 0.278 | 0.308 | 0.449 | 0.0713 | 0.448 | 0.127 | -0.19 | -0.096 | 0.147 | 0.0136 | -0.0849 | 1.4
5 | COC(=O)[C@H]1[C@@H]2COc3ccccc3[C@H]2N[C@H]1C(=O)OC | 0.0829 | -0.0995 | 0.0399 | -0.685 (inactive) | 0.348 | 0.332 | 0.261 | 0.327 | 0.0008 | 0.0992 | -0.339 | -0.591 | 0.362 | 0.623 | -0.266 | -0.0161 | -0.0626 | -0.223 | 0.0767 | 0.854
6 | COC(=O)[C@@]1(Cc2ccc(OC)cc2)[C@H]2c3cc(C(=O)N(C)C)n(CCc4ccc(OC)c(Br)c4)c3C[C@H]2CN1C(=O)c1ccccc1 | 0.843 | 1.98 | 1.47 | -1.13 (inactive) | 0.77 | 1.02 | -0.405 | 1.04 | -0.884 | 0.463 | 1.33 | -2.54 | -0.239 | 2.23 | 1.54 | 0.36 | 2.03 | 1.19 | 1.73 | 1.98
7 | CC(C)C[C@@H]1NC(=O)[C@H]2C[C@@H](C(=O)NCCCCCC[N+](C)(C)C)[C@@H](c3ccc(O)cc3)N2C1=O | 1.46 | -0.196 | 0.0009 | -0.177 (inactive) | -0.563 | -0.595 | -0.403 | 1.28 | 0.505 | 0.446 | 0.183 | 0.549 | -0.29 | -0.602 | -0.781 | -0.229 | 0.0856 | -0.169 | 0.418 | -0.111
8 | C=C(/C(=C/C[C@@H](OC(=O)c1ccncc1)c1ccc(CO)o1)c1cnc2ccccc2c1)C(C)C | 0.885 | 0.138 | -0.157 | 0.168 (inactive) | 1.06 | 1.29 | 0.623 | 1.43 | 0.574 | 1.58 | -1.09 | -1.05 | 0.846 | 1.64 | -0.116 | -0.124 | -0.0626 | 0.221 | 1.36 | 0.474
9 | COCCOC(=O)N1C(=O)[C@@]2(c3cc(C#CCCO)ccc31)[C@H](c1ccc(O)cc1)N1[C@H](c3ccccc3)[C@H](c3ccccc3)OC(=O)[C@H]1[C@@H]2C(=O)Nc1nc2ccccc2s1 | 0.762 | -0.0965 | -0.148 | -1.13 (inactive) | 1.33 | 1.32 | 0.562 | 1.44 | 0.685 | 0.364 | 1.37 | 0.688 | 0.704 | 0.207 | -0.567 | -0.0256 | -0.167 | -0.223 | 0.234 | 1.46
10 | CC(=O)NCCCC[C@@H]1NC(=O)[C@@H]2C[C@H](C(=O)NCCCCCCN(C)C)[C@H](c3ccc(O)cc3)N2C1=O | 1.02 | 0.363 | 0.117 | -1.45 (inactive) | 1.25 | 1.36 | 1.31 | 1.5 | 1.86 | 0.11 | -0.0336 | 1.08 | 0.73 | -0.158 | -1.14 | -0.201 | 0.0712 | 1.01 | 1.84 | 1.65
11 | Cc1ccc(S[C@]2(C(=O)O)CC(=O)N(Cc3ccccc3)[C@@H]2c2ccc(CO)cc2)cc1 | -0.844 | 0.638 | 0.899 | -0.718 (inactive) | -0.0355 | 0.132 | -0.289 | -0.0951 | -0.304 | 1.04 | -0.323 | 0.764 | -1.29 | 0.321 | 0.965 | -0.172 | 0.046 | -0.0563 | -0.257 | -0.198
